The results in this text go back to the supplement of paper PMC12645437, “Orthogonal IMiD-Degron Pairs Induce Selective Protein Degradation in Cells” (ACS Chemical Biology, 2025).

Whole data set: some 8,300 sequences, median “log2 fold change of degron read counts, EGFP-low vs EGFP+ sorted cells (limma voom), compound-induced degradation” near -1.1, cut for the highest 2% near 3.2. The full list was thinned out, with the highest values kept by preference.

The target in the assay is T1, CRBN, Q96SW2.
T1 chain: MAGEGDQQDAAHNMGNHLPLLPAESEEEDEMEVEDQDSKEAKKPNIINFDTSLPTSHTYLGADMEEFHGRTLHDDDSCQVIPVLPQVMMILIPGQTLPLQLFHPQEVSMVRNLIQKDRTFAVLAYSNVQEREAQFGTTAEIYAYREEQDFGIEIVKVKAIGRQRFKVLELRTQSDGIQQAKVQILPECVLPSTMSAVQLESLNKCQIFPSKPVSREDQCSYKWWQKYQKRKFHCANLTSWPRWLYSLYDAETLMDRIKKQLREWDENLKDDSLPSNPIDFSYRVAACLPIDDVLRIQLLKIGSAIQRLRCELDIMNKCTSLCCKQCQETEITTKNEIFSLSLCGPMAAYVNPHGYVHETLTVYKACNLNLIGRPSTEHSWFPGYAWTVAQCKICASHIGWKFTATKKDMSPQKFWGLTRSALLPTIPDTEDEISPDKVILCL
The assay is described as follows: log2 fold change of degron read counts, EGFP-low vs EGFP+ sorted cells (limma voom), compound-induced degradation; higher = more compound-induced degradation of the degron-EGFP fusion; degrons are variants of IKZF1/3 zinc finger 2; compound dose not given here. As to conditions: Jurkat, 18 h. Here is the method:
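Pooled library of 8380 IKZF3 ZF2 degron mutants (positions 146-167 varied within the IKZF3 130-189 degron; only the varied core is printed, flanks not printed) fused to EGFP with IRES-mCherry, lentivirally expressed in Jurkat cells. mCherry+ cells were treated with one IMiD compound for 18 h (dose not stated) and FACS-sorted into EGFP-low and EGFP+ populations. Degron sequences were counted by NGS, and log2FC (EGFP-low vs EGFP+) was estimated by limma voom over 3 biological replicates.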

The mark [1] stands for this setting: compound: compound 19 (5-tert-butyl-thalidomide).
[2] abbreviates: compound: compound 22 (5-morpholino-thalidomide).
The mark [3] stands for this setting: compound: compound 33 (diphenyl IMiD analogue).
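Further: pooled lentiviral library of zinc finger degron-EGFP fusions in mCherry-positive Jurkat cells, FACS-sorted after compound exposure, with degron abundance counted by next-generation sequencing.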

B1: 46F_47E_49N_50I_52G_53A_54L_55F_67L_, Q9UKT9 (peptide)
chain: FECNICGALFTQKGNLLRHIKL
Regarding B1, the “log2 fold change of degron read counts” value is -3.14 under setting [1], -2.25 under setting [2], -0.0305 under setting [3] and 0.62 (compound: thalidomide).

B2: 46F_47Q_49D_50V_52G_53A_54F_55F_67L_, Q9UKT9 (peptide)
chain: FQCDVCGAFFTQKGNLLRHIKL
For the sequence B2, the “log2 fold change of degron read counts” value reads like this: under setting [1], -2.75; under setting [2], -1.91; under setting [3], -0.307; (compound: thalidomide) 0.0287.

B3: 46F_47Y_49D_50Q_52G_53A_54Q_55F_67L_, Q9UKT9 (peptide)
chain: FYCDQCGAQFTQKGNLLRHIKL
On to B3, for which the “log2 fold change of degron read counts” value under setting [1] is 0.267, the “log2 fold change of degron read counts” value under setting [2] was 1.09, the “log2 fold change of degron read counts” value under setting [3] is -0.551 and the “log2 fold change of degron read counts” value (compound: thalidomide) was -2.11.

B4: 46L_47S_49P_50I_52G_53F_54Y_55C_67L_, Q9UKT9 (peptide)
chain: LSCPICGFYCTQKGNLLRHIKL
As to B4, the “log2 fold change of degron read counts” value under setting [1] stood at 2.68, the “log2 fold change of degron read counts” value under setting [2] was 2.68, the “log2 fold change of degron read counts” value under setting [3] was found to be 2.92 and the “log2 fold change of degron read counts” value (compound: thalidomide) came to 2.93.

B5: 46L_47I_49P_50I_52G_53F_54Y_55C_67L_, Q9UKT9 (peptide)
chain: LICPICGFYCTQKGNLLRHIKL
For the sequence B5, the “log2 fold change of degron read counts” value runs as follows: under setting [1], 0.5; under setting [2], 1.72; under setting [3], 1.99; (compound: thalidomide) 2.39.

B6: 46L_47M_49P_50I_52G_53F_54Y_55C_67L_, Q9UKT9 (peptide)
chain: LMCPICGFYCTQKGNLLRHIKL
For the sequence B6, the “log2 fold change of degron read counts” value is 0.482 under setting [1], 1.27 under setting [2], 2.88 under setting [3] and 2.19 (compound: thalidomide).

B7: 46L_47G_49P_50I_52G_53F_54Y_55C_67L_, Q9UKT9 (peptide)
chain: LGCPICGFYCTQKGNLLRHIKL
Take B7: the “log2 fold change of degron read counts” value reads like this: under setting [1], 3.53; under setting [2], 2.7; under setting [3], 2.46; (compound: thalidomide) 2.1.

B8: 46L_47Q_49P_50I_52G_53F_54Y_55C_67L_, Q9UKT9 (peptide)
chain: LQCPICGFYCTQKGNLLRHIKL
Take B8: the “log2 fold change of degron read counts” value stood at 1 under setting [1], 1.74 under setting [2], 2.07 under setting [3] and 3.47 (compound: thalidomide).

B9: 46L_47C_49P_50I_52G_53F_54Y_55C_67L_, Q9UKT9 (peptide)
chain: LCCPICGFYCTQKGNLLRHIKL
As to B9, the “log2 fold change of degron read counts” value stood at 1.68 under setting [1], 2.29 under setting [2], 3.16 under setting [3] and 3.24 (compound: thalidomide).

B10: 46L_47D_49P_50I_52G_53F_54Y_55C_67L_, Q9UKT9 (peptide)
chain: LDCPICGFYCTQKGNLLRHIKL
Regarding B10, the “log2 fold change of degron read counts” value was -0.0305 under setting [1], -0.355 under setting [2], 1.46 under setting [3] and 2.28 (compound: thalidomide).

B11: 46L_47F_49P_50I_52G_53F_54Y_55C_67L_, Q9UKT9 (peptide)
chain: LFCPICGFYCTQKGNLLRHIKL
With B11, the “log2 fold change of degron read counts” value under setting [1] stood at 2.88, the “log2 fold change of degron read counts” value under setting [2] came to 2.73, the “log2 fold change of degron read counts” value under setting [3] turned out to be 2.34 and the “log2 fold change of degron read counts” value (compound: thalidomide) was determined as 1.76.

B12: 46L_47H_49P_50I_52G_53F_54Y_55C_67L_, Q9UKT9 (peptide)
chain: LHCPICGFYCTQKGNLLRHIKL
On to B12, for which the “log2 fold change of degron read counts” value under setting [1] came to 2.56, the “log2 fold change of degron read counts” value under setting [2] stood at 2.82, the “log2 fold change of degron read counts” value under setting [3] turned out to be 2.85 and the “log2 fold change of degron read counts” value (compound: thalidomide) came out at 2.7.

B13: 46L_47A_49P_50I_52G_53F_54Y_55C_67L_, Q9UKT9 (peptide)
chain: LACPICGFYCTQKGNLLRHIKL
Regarding B13, the “log2 fold change of degron read counts” value by setting is: under setting [1], 3.56; under setting [2], 2.79; under setting [3], 2.52; (compound: thalidomide) 2.89.

B14: 46L_47V_49P_50I_52G_53F_54Y_55C_67L_, Q9UKT9 (peptide)
chain: LVCPICGFYCTQKGNLLRHIKL
On to B14, for which the “log2 fold change of degron read counts” value by setting is: under setting [1], 1.01; under setting [2], 2.39; under setting [3], 2.2; (compound: thalidomide) 2.84.

B15: 46L_47W_49P_50I_52G_53F_54Y_55C_67L_, Q9UKT9 (peptide)
chain: LWCPICGFYCTQKGNLLRHIKL
As to B15, the “log2 fold change of degron read counts” value reads like this: under setting [1], 2.78; under setting [2], 3.23; under setting [3], 2.86; (compound: thalidomide) 2.

B16: 46L_47Y_49E_50I_52G_53F_54G_55C_67L_, Q9UKT9 (peptide)
chain: LYCEICGFGCTQKGNLLRHIKL
Take B16: the “log2 fold change of degron read counts” value under setting [1] amounted to 2.73, the “log2 fold change of degron read counts” value under setting [2] came out at 2.15, the “log2 fold change of degron read counts” value under setting [3] turned out to be 1.33 and the “log2 fold change of degron read counts” value (compound: thalidomide) stood at 0.286.

B17: 46F_47V_49N_50Q_52G_53R_54W_55F_67L_, Q9UKT9 (peptide)
chain: FVCNQCGRWFTQKGNLLRHIKL
Take B17: the “log2 fold change of degron read counts” value by setting is: under setting [1], -2.52; under setting [2], -2.06; under setting [3], -2.42; (compound: thalidomide) -1.9.

B18: 46F_47D_49N_50V_52G_53A_54K_55F_67L_, Q9UKT9 (peptide)
chain: FDCNVCGAKFTQKGNLLRHIKL
Take B18: the “log2 fold change of degron read counts” value is -1.36 under setting [1], -2.41 under setting [2], -2.78 under setting [3] and -0.891 (compound: thalidomide).

B19: 46L_47L_49P_50I_52G_53F_54Y_55C_67L_, Q9UKT9 (peptide)
chain: LLCPICGFYCTQKGNLLRHIKL
Regarding B19, the “log2 fold change of degron read counts” value is 0.305 under setting [1], 0.574 under setting [2], 1.63 under setting [3] and 1.96 (compound: thalidomide).

B20: 46L_47K_49P_50I_52G_53F_54Y_55C_67L_, Q9UKT9 (peptide)
chain: LKCPICGFYCTQKGNLLRHIKL
For B20, the “log2 fold change of degron read counts” value is -0.431 under setting [1], -0.605 under setting [2], -1.14 under setting [3] and 0.828 (compound: thalidomide).

B21: 46L_47E_49P_50I_52G_53F_54Y_55C_67L_, Q9UKT9 (peptide)
chain: LECPICGFYCTQKGNLLRHIKL
On to B21, for which the “log2 fold change of degron read counts” value was found to be 0.407 under setting [1], 0.1 under setting [2], 2.47 under setting [3] and 3.34 (compound: thalidomide).

B22: 46L_47N_49P_50I_52G_53F_54Y_55C_67L_, Q9UKT9 (peptide)
chain: LNCPICGFYCTQKGNLLRHIKL
In the case of B22, the “log2 fold change of degron read counts” value was 1.76 under setting [1], 1.72 under setting [2], 1.52 under setting [3] and 2.04 (compound: thalidomide).

B23: 46L_47T_49P_50I_52G_53F_54Y_55C_67L_, Q9UKT9 (peptide)
chain: LTCPICGFYCTQKGNLLRHIKL
Turning to B23, the “log2 fold change of degron read counts” value reads like this: under setting [1], 1.69; under setting [2], 2.58; under setting [3], 2.93; (compound: thalidomide) 3.24.

B24: 46L_47Y_49P_50I_52G_53F_54Y_55C_67L_, Q9UKT9 (peptide)
chain: LYCPICGFYCTQKGNLLRHIKL
As for B24, the “log2 fold change of degron read counts” value is, setting by setting: under setting [1], 3.22; under setting [2], 3.11; under setting [3], 2.72; (compound: thalidomide) 1.82.

B25: 46F_47C_49E_50I_52G_53H_54I_55F_67L_, Q9UKT9 (peptide)
chain: FCCEICGHIFTQKGNLLRHIKL
For B25, the “log2 fold change of degron read counts” value is, setting by setting: under setting [1], -2.19; under setting [2], -2.44; under setting [3], -1.42; (compound: thalidomide) -1.61.

B26: 46F_47L_49N_50Q_52G_53R_54T_55F_67L_, Q9UKT9 (peptide)
chain: FLCNQCGRTFTQKGNLLRHIKL
With B26, the “log2 fold change of degron read counts” value was -2.4 under setting [1], -2.94 under setting [2], -3.37 under setting [3] and -2.18 (compound: thalidomide).

B27: 46F_47N_49P_50Q_52G_53A_54N_55F_67L_, Q9UKT9 (peptide)
chain: FNCPQCGANFTQKGNLLRHIKL
Take B27: the “log2 fold change of degron read counts” value by setting is: under setting [1], -1.43; under setting [2], -2.18; under setting [3], -1.52; (compound: thalidomide) -2.31.

B28: 46F_47T_49E_50I_52G_53A_54Y_55F_67L_, Q9UKT9 (peptide)
chain: FTCEICGAYFTQKGNLLRHIKL
Regarding B28, the “log2 fold change of degron read counts” value is, setting by setting: under setting [1], 0.598; under setting [2], 1.53; under setting [3], 2.02; (compound: thalidomide) 2.85.
